# Screens deposited in PubChem BioAssay by several laboratories.
# 697 NFkB inh = lowers PMA/ionomycin-induced NF-kB signal in 697 B cells | inhibition, % at 4 µM | AID 435022 | 697 B-cell NF-kB luciferase reporter, 16 h | 330,000 tested, 0.33% active; in the data active = inhibition above about 35%
# aSyn 5UTR inh = 5' untranslated region of α-synuclein, MLPCN primary screen; inhibition, % (tested at 7.5 µM); 300,000 tested, 0.82% active; alpha-synuclein 5'UTR reporter, inhibitor activity; in the data active = inhibition above about 60%; inconclusive = no clear call, values can overlap the other calls;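 note: H4 neuroglioblastoma cells stably carrying SNCA 5'UTR luciferase fusion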
# Mdm2-MdmX inh = inhibitors of human Mdm2/MdmX interaction | O15151+Q00987 | 330,000 tested, 3% active | AID 485346 | inhibition, % at 8 µM | SaOS-2 split-luciferase Mdm2/MdmX complementation, luminescence;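 active = inhibition of at least 50% at 8 µM in the primary screen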
# Target sequence (O15151 whole entry, looked up): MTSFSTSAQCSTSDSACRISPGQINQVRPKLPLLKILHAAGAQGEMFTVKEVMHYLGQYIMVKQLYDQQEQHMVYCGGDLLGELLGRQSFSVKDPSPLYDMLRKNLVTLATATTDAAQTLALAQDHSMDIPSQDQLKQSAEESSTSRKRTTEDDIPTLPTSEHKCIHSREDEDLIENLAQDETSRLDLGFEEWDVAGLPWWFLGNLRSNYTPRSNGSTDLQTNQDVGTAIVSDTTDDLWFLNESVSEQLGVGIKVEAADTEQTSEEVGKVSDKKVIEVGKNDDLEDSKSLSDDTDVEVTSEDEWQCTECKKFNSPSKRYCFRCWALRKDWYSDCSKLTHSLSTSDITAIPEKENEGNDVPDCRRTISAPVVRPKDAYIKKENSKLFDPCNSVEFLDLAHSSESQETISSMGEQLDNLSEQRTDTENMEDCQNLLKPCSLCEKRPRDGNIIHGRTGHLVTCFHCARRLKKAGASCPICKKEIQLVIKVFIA
# Target sequence (Q00987 whole entry, looked up): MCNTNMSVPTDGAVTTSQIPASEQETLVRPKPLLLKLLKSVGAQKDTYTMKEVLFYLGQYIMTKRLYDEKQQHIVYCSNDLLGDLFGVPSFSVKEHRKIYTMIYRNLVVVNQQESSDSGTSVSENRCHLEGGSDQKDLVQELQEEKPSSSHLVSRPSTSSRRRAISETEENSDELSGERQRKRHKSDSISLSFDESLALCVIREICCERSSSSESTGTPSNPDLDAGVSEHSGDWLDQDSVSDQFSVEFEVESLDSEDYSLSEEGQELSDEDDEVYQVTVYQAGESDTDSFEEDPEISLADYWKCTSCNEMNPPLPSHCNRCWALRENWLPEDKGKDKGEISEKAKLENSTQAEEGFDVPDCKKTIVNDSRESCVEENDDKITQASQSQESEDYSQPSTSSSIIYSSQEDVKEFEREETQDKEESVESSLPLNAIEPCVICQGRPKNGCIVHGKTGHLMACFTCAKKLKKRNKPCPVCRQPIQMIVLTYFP
# Gli-Sufu block = Gli-Sufu pathway antagonism; 340,000 tested, 0.74% active; Sufu-KO-LIGHT fibroblasts, Gli luciferase reporter luminescence; inhibition, % at 5 µM;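 active = inhibition above about 55%, limit read from the data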
# CSC inhib = cancer stem cell inhibition | 300,000 tested, 1.1% active | cancer stem cell-like cells viability, luminescence | inhibition, % at 7.5 µM; in the data active = inhibition above about 75%; inconclusive = no clear call, values can overlap the other calls; tested in HMLE shEcad cells
# Jurkat NFkB inh = lowers PMA/ionomycin-induced NF-kB signal in Jurkat cells | 330,000 tested, 0.53% active | inhibition, % at 4 µM | PMA/ionomycin-induced NF-kB luciferase reporter, luminescence | AID 435003; in the data active = inhibition above about 50%
# Mdm2 MdmX conf = confirmation of human Mdm2/MdmX interaction inhibitors. shares compounds with Mdm2-MdmX inh. Mdm2-MdmX binding, luminescent assay. inhibition, % at 8 µM. 10,000 tested, 55% active. AID 489028; in the data active = inhibition above about 40%
# FLuc counter = inhibits full-length luciferase, flagging false Mdm2/MdmX hits | shares compounds with Mdm2-MdmX inh | SaOS-2 full-length luciferase counterscreen, luminescence | inhibition, % at 8 µM | 6,200 tested, 77% active | AID 504607;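 active = mean inhibition at 8 µM reaching about 37%, which flags the compound as non-specific, limit read from the data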;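 note: p53-null SaOS-2 cells with luciferase driven by a doxycycline-inducible promoter; compound on cells about two nights before reading with doxycycline added after day one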
# A number is an active result; n = inactive; u = inconclusive; x = no result shown. Rows were chosen to be rich in hits. Some 4.5% of all compounds tested hit in one or more screens of this group.
SMILES,697 NFkB inh,aSyn 5UTR inh,Mdm2-MdmX inh,Gli-Sufu block,CSC inhib,Jurkat NFkB inh,Mdm2 MdmX conf,FLuc counter
O=C1CCc2cc(S(=O)(=O)Nc3ccc(F)cc3)ccc2N1,n,x,n,n,n,n,x,x
Clc1ccccc1-c1nnc2sc(-c3ccc4c(c3)OCO4)nn12,n,n,65,n,n,n,n,83
COc1cc(/C=C(\C#N)c2ccccn2)ccc1OCC(=O)Nc1cccc(C(F)(F)F)c1,n,n,61,n,n,n,52,57
COc1ccccc1Nc1nc(NCCC(C)C)nc(N)c1[N+](=O)[O-],n,n,52.6,n,n,n,41.4,80.0
CC1(C)Cc2c(ccc3ccccc23)C(=O)N1,n,n,52,n,n,n,54,55
O=S(=O)(c1ccc(Br)cc1)c1cnc2ccccc2n1,n,n,50,n,n,n,n,x
Cc1ccc(Cl)cc1N1CCN(C(=O)c2noc(C)c2[N+](=O)[O-])CC1,n,n,75.1,n,x,n,75.7,59.5
Cc1cc(C)c2nc(N(CCCN(C)C)C(=O)c3ccc4c(c3)CCCC4)sc2c1,n,n,76.6,n,n,n,n,x
CCn1c(NCc2ccc(N(C)C)cc2)nc2ccccc21,n,n,n,n,n,n,x,x
N#Cc1ccc(C(=O)Nc2nc3ccccc3[nH]2)cc1,n,n,n,n,n,n,x,x
CCOC(=O)c1ccc(NC(=O)c2nc[nH]c2C(=O)N[C@@H](C)C(=O)OC(C)(C)C)cc1,n,n,n,n,n,n,x,x
CCOc1ccc(N2C(=O)C(=O)/C(=C(/O)c3ccccc3)C2c2ccccc2[N+](=O)[O-])cc1 (centres undefined),n,n,n,n,n,n,x,x
COc1ccc(/C=C/C(=O)Nc2ccc3nc4n(c(=O)c3c2)CCCC4)cc1,n,n,70,n,n,n,n,x
O=[N+]([O-])c1ccc(N/N=C/c2cccnc2)cc1,n,n,n,n,n,n,x,x
O=C(O)CCC(=O)Nc1ccc(N=Nc2ccccc2)cc1,x,n,x,n,x,x,x,x
Cc1nn(Cc2ccc(Cl)cc2Cl)c(Cl)c1/C=N/NC(=O)CNc1cccc(C(F)(F)F)c1,n,n,84,x,n,n,n,x
C(=N\Nc1nc2ccccc2[nH]1)/c1cccc2cccnc12,n,73,65,67,100,n,66,45
CCOc1ccc2oc(C(=O)O)c(C)c2c1,n,n,n,n,n,n,x,x
Cc1nc2c(sc3nc(N4CCOCC4)c4c(c32)CC(C)(C)OC4)c(-c2ccc(Cl)cc2)c1C(=O)O,n,n,64.5,n,n,n,n,x
CC(C)[C@H](NC(=O)c1nn(Cc2ccccc2)c(=O)c2ccccc12)C(=O)O,n,n,n,n,n,n,x,x
COc1ccc(/C=C/C(=O)Nc2sc(Cc3ccccc3)c(C)c2C(N)=O)cc1,n,n,64,n,n,n,n,114
COc1ccc(OC)c(CNC(=O)C2CCC(=O)N2C(C)C)c1 (centres undefined),n,n,n,n,n,n,x,x
CCN(CC)C(=O)C(=O)c1cccn1-c1c(Cl)cccc1C#N,n,n,n,n,n,n,x,x
COc1ccc(Nc2cc3n(c(=O)n2)CCc2cc(OC)c(OC)cc2-3)cc1,n,n,n,n,n,n,x,x
Nn1cnnc1SCC(=O)Nc1ccc(C2CCCCC2)cc1,n,n,n,n,n,n,x,x
SMILES,697 NFkB inh,aSyn 5UTR inh,Mdm2-MdmX inh,Gli-Sufu block,CSC inhib,Jurkat NFkB inh,Mdm2 MdmX conf,FLuc counter
COc1cc(Br)cc(/C=N/NC(=O)Cc2ccccc2)c1O,n,n,n,n,n,n,x,x
CC(C)[C@H](NC(=O)[C@@H]1CSC2c3ccccc3C(=O)N21)C(=O)N1CCCCC1 (some centres undefined),n,n,n,n,n,n,x,x
CCOC(=O)c1cnc2c(C(=O)OC)cccc2c1NCc1cccnc1,n,n,n,n,n,n,x,x
CCc1nnc(NC(=O)CSc2nnc(-c3ccccc3O)n2-c2ccc(C)cc2C)s1,n,n,63,n,n,n,53,61
CC(=O)NS(=O)(=O)c1ccc(NC(=O)c2oc3c(Cl)cccc3c2C)cc1,n,n,n,n,n,n,x,x
CO/N=C\CC(=O)Nc1ccc(Oc2ccccc2)cc1,n,n,51.9,n,n,n,63.0,73.3
COC(=O)CCC(=O)NC(=S)Nc1ccccc1F,n,n,n,n,n,n,x,x
COc1ccc(C(CCN2CCCC(C)C2)c2c(OC)cc(OC)c3c(-c4ccccc4)cc(=O)oc23)cc1 (centres undefined),n,n,99.9,n,n,n,n,x
CCOc1cccc(/C=C/c2ccc3cccc(O)c3n2)c1O,n,n,66.5,n,n,n,n,x
COc1ccc(CCN=C(N)NS(=O)(=O)c2ccc(C)c(C)c2)cc1,n,n,n,n,n,n,x,x
N=C1S/C(=C\c2ccccc2F)C(=O)N1c1ccc(F)cc1,n,n,n,n,n,n,x,x
COc1ccc(C(=O)CN2C(=O)c3ccccc3C2=O)cc1,n,n,n,n,n,n,x,x
C=CCNC(=O)c1c(O)c2cccc3c2n(c1=O)CCC3,n,n,66,n,n,n,56,53
Cn1c(N)c(C(=O)CCl)c(=O)n(Cc2ccccc2)c1=O,n,n,n,n,n,n,x,x
O=C(NCc1ccccn1)c1ccc2c(=O)n3nc(Nc4ccccc4)sc3nc2c1,n,n,n,n,n,n,x,x
Nc1cccc2c1C(=O)N(C(=O)/C=C/c1cccc(Br)c1)C2=O,x,n,x,n,x,x,x,x
COc1ccc(CC(=O)OCC(=O)N2CCCc3ccccc32)cc1OC,n,n,n,n,n,n,x,x
CC(=O)c1c(C)oc2ccc(N(C(C)=O)S(=O)(=O)c3ccc(Cl)c([N+](=O)[O-])c3)cc12,n,112,98,n,n,n,95,57
CSc1ccccc1OCc1cc(C(=O)NCCC2=CCCCC2)no1,n,n,52,n,n,n,n,x
CC[C@]12c3[nH]c4cc(-c5ccco5)ccc4c3CCN1C(=O)[C@@H](CC(=O)NCC13CC4CC(CC(C4)C1)C3)C[C@@H]2C(=O)N1CCN(C(=O)C2CC2)CC1,n,x,78,n,x,x,n,x
Cc1csc(=O)n1CC(=O)OCC(=O)Nc1cc(Cl)ccc1[N+](=O)[O-],n,n,n,n,n,n,x,x
CCCCNc1c(-c2ccc(OC)c(SC3CCCCC3)c2)nc2cc(C)ccn12,n,n,64,n,92,n,n,x
O=c1oc(-c2ccccc2F)nc2scc(-c3ccccc3)c12,n,n,53,n,n,n,50,171
CCOC(=O)c1cccc(NC(=O)/C=C/c2cccc([N+](=O)[O-])c2)c1,n,n,n,n,n,n,x,x
